TIM10 inh: growth inhibitors of isogenic TIM10 control yeast, primary screen, counter-screen for tim10-1 yeast inhibitor project, luminescence, uHTS. S. cerevisiae TIM10 strain growth, BacTiter-Glo luminescence, 24 h. inhibition, % at 10 µM. 1.4% of 330,000 active. AID 463195, 2010;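 active means inhibition of 40% or more at the single tested concentration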;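 further: wild-type TIM10 isogenic control strain grown at permissive 25 °C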
V-ATPase pH: regulators of yeast V-ATPase proton pumping, primary screen, pHLuorin cytosolic pH fluorescence; S. cerevisiae; response, % at 10 µM; 0.37% of 350,000 active; AID 504577, 2011; in the data active means response mostly above about 7.3%, no sharp cut-off; inactive means mostly below about 5.4%; further: actives read high
tim23-1 inh: growth inhibitors of tim23-1 mutant yeast, primary screen, luminescence, uHTS | S. cerevisiae tim23-1 growth, BacTiter-Glo luminescence, 24 h | inhibition, % at 20 µM | 1.3% of 330,000 active | AID 463212, 2010;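 active means growth inhibition of the mutant yeast at or above 50%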;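 further: temperature-sensitive mutant grown at 25 °C; plate controls were DMSO-treated mutant yeast for no effect and medium wells lacking yeast for full effect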
tim10-1 inh: growth inhibitors of tim10-1 mutant yeast, primary screen, luminescence, uHTS; S. cerevisiae tim10-1 ts strain growth, BacTiter-Glo, 24 h; inhibition, % at 20 µM; 2.2% of 330,000 active; AID 463190, 2010;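 active means inhibition of at least 40%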;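 further: mutant grown at 25 °C; 0% = DMSO wells with yeast and 100% = wells holding no yeast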
PfHsp90 yeast 2: growth inhibition of PfHsp90-expressing yeast, primary screen, antimalarial PfHsp90 inhibitor project, S. cerevisiae, BacTiter-Glo luminescence, single point, set 2; 0.32% of 310,000 active; BacTiter-Glo ATP, 48 h; yeast lacking PDR1 and PDR3 efflux regulators; inhibition, % at 9.4 µM; AID 504621, 2011;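 active means every replicate shows inhibition above about 80%, whatever the replicate mean, limit read from the data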;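 further: 0% = DMSO neutral controls and 100% = 20 µM radicicol positive controls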
tim10-1 conf: growth inhibitors of tim10-1 mutant yeast, confirmation, single concentration, luminescence, S. cerevisiae. shares compounds with tim10-1 inh. S. cerevisiae tim10-1 ts strain growth, BacTiter-Glo, 24 h. inhibition, % at 20 µM. 56% of 7,400 active. AID 463213, 2010;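 active means inhibition of yeast growth at or above a set limit in either of two repeat tests at 20 µM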;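 further: tim10-1 mutant grown at permissive 25 °C to find synthetic lethal compounds; 0% = DMSO yeast wells and 100% = medium wells without yeast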
Active calls of the source: *; nt = not tested or not shown. A selection: hits, their analogues and other compounds. The true share with any hit is near 3.7%.

SMILES | TIM10 inh | V-ATPase pH | tim23-1 inh | tim10-1 inh | PfHsp90 yeast 2 | tim10-1 conf
Cc1cccc2cc3c(N)c(C(=O)N4CCOCC4)sc3nc12 | 16 | 2 | 36 | 42* | 68 | 34*
O=C(NCc1ccc(Cl)cc1)C(=O)NCC1OCCN1S(=O)(=O)c1cc(F)ccc1F (stereo unspecified) | 0 | -3 | 13 | 2 | 5 | nt
COc1ccc(-n2cc(-c3ccccc3)[n+]3c2CCCCC3)cc1 | 12 | 0 | -2 | 2 | -11 | nt
CCOC(=O)CC1C(=O)NCCN1C(=O)c1cccc(OC)c1 (stereo unspecified) | 6 | -1 | 10 | 15 | -20 | nt
COc1cc(/C=N/O)cc(Br)c1OCc1ccc(Cl)cc1 | 20 | -2 | -5 | 44* | 6 | 28
Cc1ccc(S(=O)(=O)N(C)C[C@H]2Oc3ncc(-c4ccccc4)cc3C(=O)N([C@@H](C)CO)C[C@@H]2C)cc1 | nt | 1 | nt | nt | nt | nt
Cc1cccc(C)c1NC(=O)C(c1ccc(Cl)cc1Cl)N1CCCCC1 (stereo unspecified) | 18 | -5 | -3 | 42* | -2 | 23
COc1ccc(CC(=O)NCCc2ccc(Cl)cc2Cl)cc1 | -21 | 4 | 28 | 40* | -14 | 17
COc1ccc(C(=O)OCC(=O)Nc2cc(C)on2)c(OC)c1OC | -3 | 3 | 7 | 85* | 1 | -7
COc1cccc(C(=O)Nc2ccccc2OC(F)(F)F)c1 | 0 | -1 | 12 | 22 | -17 | nt
COc1cc(OC)cc(C(=O)NC(=S)NNC(=O)Cc2cccs2)c1 | 15 | 4 | -39 | 40* | -12 | 11
CN(CC(=O)Nc1cccc(F)c1)C(=O)Cc1ccsc1 | nt | 0 | nt | nt | nt | nt
O=C(CNC(=O)c1cccs1)OCC(=O)c1ccc2ccccc2c1 | 38 | 0 | 25 | 40* | -28 | 15
COc1ccccc1NC(CC(=O)c1ccccc1)C(=O)OCC(=O)c1ccc(Br)cc1 (stereo unspecified) | 15 | 4 | 40 | 45* | -9 | 37*
COc1ccc(Cc2nc3ccc(C(=O)NC4CCOC4)cc3o2)cc1 (stereo unspecified) | -8 | -2 | 9 | 15 | 4 | nt
CCOC(=O)/C(C#N)=C\c1ccc(O)c(OC)c1 | 39 | 2 | 27 | 42* | -14 | 34*
O=C(c1ccc(CSc2ccccc2)cc1)N1CCN(c2ccccc2)CC1 | 7 | 3 | 32 | 45* | -16 | 40*
COC(=O)c1cc(OC)c(OC)cc1NC(=O)CCN1C(=O)C2CCCCC2C1=O (stereo unspecified) | nt | 0 | nt | nt | nt | nt
O=C(NC1CCCC(C(F)(F)F)C1)c1ccc([N+](=O)[O-])o1 (stereo unspecified) | 33 | 5 | 45 | 31 | 7 | nt
Cc1ccccc1NC(=S)NCc1ccc2c(c1)cc(C)n2C | 25 | 0 | 31 | 43* | -2 | 24
COC(=O)c1cncn1Cc1ccccc1 | nt | -2 | nt | nt | 14 | nt
COc1ccc(C(OC(=O)c2ccco2)C(=O)NC2CCCC2)cc1OC (stereo unspecified) | 5 | 7 | 7 | -19 | 14 | nt
COC(=O)c1cn(-c2ccccc2)nc1-c1ccc(OC)c(OC)c1 | 15 | -6 | 38 | 42* | -11 | 9
COc1cc(/C=C2/N=C(c3ccccc3F)OC2=O)cc(Cl)c1OS(C)(=O)=O | 5 | 6 | 9 | 13 | 8 | nt
CC1(C)CC(=O)C(C2C3=C(CC(C)(C)CC3=O)Oc3ccccc32)C(=O)C1 (stereo unspecified) | 21 | 4 | 41 | 11 | 3 | nt
CC(=O)Nc1nc2ccccc2n1Cc1ccccc1C | 13 | 5 | 18 | 46* | -20 | 27
CC12C(=O)N(c3ccc(OC(=O)c4ccco4)cc3)C(=O)C1C1c3ccccc3C2c2ccccc21 (stereo unspecified) | -5 | 2 | 3 | 4 | 26 | nt
COc1ccc(C2CC(=O)Oc3ccc(OC)cc32)cc1 (stereo unspecified) | -2 | 1 | 40 | 13 | -17 | nt
CC(C)N1C(=O)S/C(=C\c2ccc(-c3ccc(Cl)c(C(=O)O)c3)o2)C1=O | -7 | -4 | 19 | 21 | 3 | nt
CN1C(C(=O)Nc2ccc(OC(F)(F)F)cc2)=CC(c2cccs2)=NS1(=O)=O | 40 | 1 | 39 | 41* | 12 | 39*

High-throughput results: PubChem, several laboratories
